A selection: hits, their analogues and other compounds. The true share with any hit is near 2.7%.
A549 viability = counter-screen for Nrf2 inhibitors: cytotoxicity in A549 cells | Potency, µM (doses to about 46 µM), for inactives: at the highest dose activity change, negative = cytotoxicity, actives largely listed as inhibitors | A549 ARE-Fluc cells, CellTiter-Fluor viability, 18-24 h | 0.16% of 390,000 active; further: potency means the concentration at half of the fitted maximal effect; on the % scale 0 is the no-effect control and ±100 the full control effect
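Cytotoxicity counterscreen: CellTiter-Fluor fluorescence was measured in A549 ARE_Fluc cells after 18-24 h of compound exposure in a concentration series. The subsequent BugLite luminescent read reports ARE-luciferase activity.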
Nrf2 block = blocks Nrf2 signaling; A549 ARE-Fluc reporter, luciferase luminescence, 18-24 h; AID 504444; 2.1% of 360,000 active; Potency, µM (top dose mostly 46 µM), for the others: at the highest dose activity change, negative = inhibition, usual class: inhibitors; further: potency means the concentration at half of the fitted maximal effect; on the % scale 0 is the no-effect control and ±100 the full control effect; nearly all actives have a fitted effect of over 60% in size
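Cells were seeded and rested 2 h, then exposed to compounds for 18-24 h. CellTiter-Fluor was read first as a viability measure. BugLite was added 15 min before the final luminescent read of ARE-luciferase activity in A549 cells.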
LDHA block = LDHA (human) enzyme inhibition. 0.15% of 480,000 active. purified LDHA, NADH/diaphorase-resazurin fluorescence; active compounds read low. AID 1347041. P00338. activity change, % (values are at about 110 or 230 µM); in the data active means activity change below about -30%; inconclusive means mostly about -25% to -30%;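 further: plate controls were DMSO wells for no effect and wells without enzyme for full effect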
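Human LDH5 at 2 nM final in Tris HCl pH 7.4 with 0.06 mM NADH and 0.2 mM pyruvate, reacted 5 minutes at room temperature. Remaining NADH coupled via diaphorase/resazurin; resorufin fluorescence read at 0 and 20 minutes, normalized to enzyme-free and DMSO wells.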
ALOX12 inh = inhibitors of human 12S-lipoxygenase ALOX12. purified 12hLO, xylenol orange hydroperoxide absorbance. Potency, µM (doses to about 108 µM), for inactives: at the top dose activity change, negative = inhibition, most hits filed as inhibitors. 1.1% of 580,000 active. AID 1671190; further: potency means the concentration at half of the fitted maximal effect; on the % scale 0 is the no-effect control and ±100 the full control effect
Target sequence (P18054 whole entry, looked up): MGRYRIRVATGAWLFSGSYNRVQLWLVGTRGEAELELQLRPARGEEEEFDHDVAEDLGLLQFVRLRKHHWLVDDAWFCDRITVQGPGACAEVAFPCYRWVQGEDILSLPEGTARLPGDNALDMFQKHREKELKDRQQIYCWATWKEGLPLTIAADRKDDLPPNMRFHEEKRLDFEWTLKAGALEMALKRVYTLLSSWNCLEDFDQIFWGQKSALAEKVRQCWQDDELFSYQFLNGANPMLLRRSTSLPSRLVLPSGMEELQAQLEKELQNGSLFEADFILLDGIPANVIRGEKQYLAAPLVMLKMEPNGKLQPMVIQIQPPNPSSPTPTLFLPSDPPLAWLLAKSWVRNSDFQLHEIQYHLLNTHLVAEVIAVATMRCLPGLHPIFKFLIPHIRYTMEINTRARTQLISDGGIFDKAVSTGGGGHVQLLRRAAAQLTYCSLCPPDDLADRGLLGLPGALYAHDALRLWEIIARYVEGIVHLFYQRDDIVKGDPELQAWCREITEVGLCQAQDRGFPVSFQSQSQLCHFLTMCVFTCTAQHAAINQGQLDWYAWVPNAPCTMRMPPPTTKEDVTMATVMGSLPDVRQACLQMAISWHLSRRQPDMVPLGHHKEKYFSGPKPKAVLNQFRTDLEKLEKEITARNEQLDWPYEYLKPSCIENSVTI
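Hydroperoxide product was detected by ferrous iron/xylenol orange as the 573 to 405 nm absorbance ratio. Arachidonic acid at 40 uM (final) was turned over for 30 min at room temperature by 150 nM human 12hLO, pH 7.0 Hepes buffer, after 15 min compound preincubation.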
ERG-DNA inh = ERG Ets/DNA interaction inhibition; P11308; fluorescence polarization, His-ERG Ets domain / labelled DNA; Potency, µM (top dose mostly 76.9 µM), for the others: at the highest dose FP activity, negative = inhibition, most hits filed as inhibitors; 0.028% of 370,000 active; AID 624246; active means well fitted inhibition curve with a large enough effect in the polarisation, with a control signal flat; inconclusive means small, poorly fitted or top-dose-only effect, or effect the other way, or a change in a side signal; inactive means no such curve, though single readings can be large or run the other way; the % refers to the polarisation;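 further: polarization taken with two DNA probes labelled with fluorescein and Texas red; potency means the concentration at half of the fitted maximal effect; % of control where 0% means no effect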
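His-tagged ERG Ets domain (1 uM in the protein solution; 300mM KCl, 50mM Tris-HCl, 1mM EDTA, 1mM DTT, pH 7.5) received compound, then a probe mix of 5 nM fluorescein-DNA and 100nM Texas-615-DNA. Fluorescence polarization was read for both dyes.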
Nrf2 ARE act = activators of Nrf2 (ARE) signaling; 0.31% of 410,000 active; Potency, µM (doses to about 46.1 µM), inactives show at the top dose activation, most hits filed as activators; AREc32 ARE-luciferase reporter (MCF7-derived line), luminescence, 24 h; AID 624171; further: potency means the concentration at half of the fitted maximal effect; % of control where 0% means no effect; nearly all actives have a fitted effect of over 65% in size
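ARE activation measured as luciferase luminescence (Steady-Glo, 30 min RT) in AREc32_Fluc cells after 24 hr compound exposure at 37 deg C, 5% CO2; cells seeded overnight at 1000/well in OPTI-MEM, 5% FBS.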
Starred values were filed as active, the others as inactive; ? = inconclusive; . = not tested or not shown; ! = not confirmed by another sample; [ ] = remark or other dose. Unless noted, the call rests on the fitted dose curve; in most records, active means well fitted curve in the direction sought with a large enough effect; inconclusive means small, poorly fitted or top-dose-only effect, or another doubt; inactive means no such curve, though single readings can be large; an effect the other way counts as inactive or inconclusive.

SMILES	A549 viability	Nrf2 block	LDHA block	ALOX12 inh	ERG-DNA inh	Nrf2 ARE act
CC(C)C1N=C(c2ccc3c(c2)OCO3)CC(c2ccccc2O)N1 (stereo not given)	-9%	23%	-1	-21%	13%	?
CNC(=O)C1(C)CN(Cc2ccccc2)Cc2ccc(Nc3ccccc3)nc21 (stereo not given)	.	.	.	0%[176 µM]	.	.
COc1ccc(Br)cc1/C(C)=N/NC1=NCCN1	1%	12µM*	-8	0%	18%	5%
C[S+](=O)([O-])c1cccc(CN2CC(COc3ccccc3)C3(C2)CN(c2ccccc2)C3)c1 (stereo not given)	.	.	.	0%	.	.
CCN(CC)CCn1c(O)c(N=O)c2ccccc21	0%	14%	-11	-30%	-10%	0%
Clc1ccc(CN(CC2CCCO2)C(c2cccs2)c2nnnn2C2CCCC2)cc1 (stereo not given)	-26%	12µM*	-2	4%	0%	0%
Cc1ccc(-n2c(-c3ccc(Cl)cc3)n[nH]c2=S)c(C)c1	-7%	7%	-1	?	0%	3%
COc1ccc(-c2cc(C(=O)NCCc3ccccc3)c3c(-c4ccccc4)[nH]nc3n2)cc1	?	-6%	-16	-21%	-2%	1%
Cc1ccc(-n2ncc3c2NC(=O)CC32C(=O)Nc3ccccc32)c(C)c1 (stereo not given)	.	.	2	-8%	.	.
COc1ccc(CCNCC(=O)Nc2ccc(C)c(S(=O)(=O)N(C)C)c2)cc1	-3%	-30%	-24	-18%	13%	9%
COc1cc(C#N)ccc1OCc1csc(-c2cccc(OC)c2OC)n1	.	.	2	8%	.	.
CC1CCN(C(=O)c2cc(-c3ccco3)on2)CC1	-2%	?	-9	?	0%	14µM*
Cc1cccc(NC(=O)c2ccc(CNS(=O)(=O)c3ccc4c(c3)C(C)(C)C(=O)N4C)cc2)c1	-16%	21µM*	-5	-25%	5%	0%
NC(=S)N/N=C1\c2ccccc2-c2c(C(=O)O)cccc21	3%	23%	-3	32µM*	12%	0%
COc1ccc(Cn2c(O)c(C=Nc3ccc(C)cc3)c3ccccc3c2=O)cc1	?	9.2µM*	-5	-17%	7%	0%
N#Cc1nc(-c2ccc(F)cc2)oc1N1CCN(c2ccccc2)CC1	.	.	4	9%	.	.
Fc1ccc(N/N=C/C(Br)=C/c2ccccc2)c(F)c1	.	.	7	?	.	.
COc1ccc(-c2cc(=S)ss2)cc1	.	.	.	18µM*!	.	.
CCOC(=O)C1=C(C)N=c2s/c(=C\c3cccc(OCC(=O)O)c3)c(=O)n2C1c1ccccc1OC (stereo not given)	-19%	2%	2	3%	8%	0%
CCOC(=O)c1c(C)[nH]c(C(=O)OCC(=O)NC(C)(C)C)c1C	-10%	18µM*	0	1%	20%	3%
O=[S+]([O-])(NCC1CN(Cc2ccc3[nH]ccc3c2)CC12CN(c1ccccc1)C2)c1ccccc1 (stereo not given)	.	.	.	35µM*	.	.
COc1cc(Cl)c(NS(=O)(=O)c2cc(-c3n[nH]c(=O)c4c3CCCC4)ccc2C)c(OC)c1	.	.	0	?	.	.
Cc1ccc(C(=O)/C=C/c2ccc(-c3ccc(C)c(Cl)c3)o2)cc1	.	.	-22	14µM*	.	.
Cc1ccc(C(=O)Nc2nnc(NC(=S)Nc3ccccc3)s2)cc1	?	?	-9	40µM*	4%	3%
O=C(Nc1ccc(Oc2ccccc2)cc1)C1CCN(S(=O)(=O)c2ccccc2)CC1	-14%	21µM*	-3	2%	3%	-1%
SMILES	A549 viability	Nrf2 block	LDHA block	ALOX12 inh	ERG-DNA inh	Nrf2 ARE act
O=C(C=Cc1ccco1)c1ccco1	-3%	3%	4	8.9µM*	8%	?
O=C(c1ccc2c(c1)OCO2)N1CCC(c2nc3c(nnn3Cc3cccc(Cl)c3)c(=O)[nH]2)CC1	.	.	0	13µM*	.	.
CCOC(=O)c1c(-c2ccc(C)cc2)csc1/N=C/N(C)C	2%	-13%	6	-17%	0%	9%
CC(C)C(=O)NC(Nc1ccccc1Cl)C(Cl)(Cl)Cl (stereo not given)	.	.	8	-6%	.	.
O=C(C1CCN(S(=O)(=O)c2ccccc2)CC1)N1CCc2ccccc21	4%	-7%	-9	?	-6%	-1%
CC1=C/C(=C(\c2cc(C)c(O)c(Br)c2)c2ccccc2S(=O)(=O)O)C=C(Br)C1=O	16µM*	?	10	?	117%	-3%
O=C1COc2ccc(-c3csc(Nc4ccc(F)cc4)n3)cc2N1	.	.	-6	?	.	.
COCCN(CCOC)Cc1cc(=O)oc2cc(C)c(Cl)cc12	.	.	-8	45µM*	.	0%
COc1ccc(Br)cc1C1CC(=O)N2CN(Cc3ccccc3)CSC2=C1C#N (stereo not given)	0%	0%	7	?	2%	1%
CC(C)c1ccc(S(=O)(=O)Nc2cc3c(cc2NCc2ccccc2)n(C)c(=O)n3C)cc1	-10%	26µM*	3	?	-1%	6%
COC(=O)c1c(C)oc2ccc(N(C(=O)c3ccncc3)S(=O)(=O)c3ccccc3)cc12	?	.	2	?	-1%	3%
CC(C)C(=O)Nc1cccc(NC(=S)NC(=O)c2ccc3c(c2)OCO3)c1	-8%	?	-3	3.5µM*	5%	4%
Cn1c(=O)c2c(-c3ccccc3Cl)n(-c3cccc(O)c3)cc2n(C)c1=O	.	.	15	?	.	.
CCc1ccc(-c2cc(C(=O)N/N=C/c3ccccn3)[nH]n2)cc1	-14%	-9%	-5	6%	0%	0%
CC(=O)c1ccc(OCC(=O)NC2CCCCCC2)cc1	6%	16%	-3	-1%	.	1%
CCCCCC(=O)N/N=C/c1ccc([N+](=O)[O-])o1	-19%	.	20	?	5%	2%
COc1ccc([C@H]2CC(=O)C=C(c3ccc(Cl)c(C(F)(F)F)c3)C2)cc1OC	?	16µM*	1	1%	-2%	0%
CCOC(=O)c1ccc(NS(=O)(=O)c2ccc3c(c2)n(C)c(=O)n3C)cc1	11%	21µM*	1	2%	-1%	5%
Cc1ccc2nc(C)c(C(=O)NC3CCN(Cc4ccccc4)CC3)cc2c1	.	.	-1	-3%	.	.
COc1ccc(CNC(=O)C[C@@H]2CCNC[C@@H]2Cc2cc(-c3ccc(C(C)(C)C)cc3)on2)cc1	.	.	.	18µM*	.	.
COc1cc(Br)c(/C=N/O)cc1OC	.	.	6	-59%	.	.
CC(=O)C1=C(c2ccccc2)NC(=S)NC1c1cc(Cl)c(OC(C)C)c(Cl)c1 (stereo not given)	-10%	?	3	28µM*	1%	0%
CCOc1ccc(NS(=O)(=O)c2ccc(C(=O)N3CCN(c4ncccn4)CC3)cc2)cc1	-21%	16µM*	-3	-5%	-2%	2%

Bioassay records deposited in PubChem BioAssay by National Center for Advancing Translational Sciences (NCATS).
